Here are results for 34 sequences from the supplement of paper PMC12645437, “Orthogonal IMiD-Degron Pairs Induce Selective Protein Degradation in Cells” (ACS Chemical Biology, 2025).

Over roughly 8,300 sequences, “log2 fold change of degron read counts, EGFP-low vs EGFP+ sorted cells (limma voom), compound-induced degradation” has its median near -1.1; the highest 2% begin near 3.2. This is one part of a sample in which the highest values are shown more often than they occur.

The target of the assay is T1, CRBN, Q96SW2.
T1 chain: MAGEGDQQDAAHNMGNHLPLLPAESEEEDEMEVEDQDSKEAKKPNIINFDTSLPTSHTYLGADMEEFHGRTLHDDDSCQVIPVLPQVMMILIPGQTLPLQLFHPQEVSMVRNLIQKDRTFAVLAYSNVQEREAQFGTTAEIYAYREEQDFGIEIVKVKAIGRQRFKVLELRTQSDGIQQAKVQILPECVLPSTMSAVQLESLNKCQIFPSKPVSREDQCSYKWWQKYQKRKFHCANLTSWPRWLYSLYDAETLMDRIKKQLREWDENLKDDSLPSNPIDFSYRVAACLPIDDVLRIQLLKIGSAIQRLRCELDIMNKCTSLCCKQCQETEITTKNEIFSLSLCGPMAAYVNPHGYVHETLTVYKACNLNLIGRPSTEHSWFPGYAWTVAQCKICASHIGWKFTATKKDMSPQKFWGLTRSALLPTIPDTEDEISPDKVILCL
Nature of the assay: log2 fold change of degron read counts, EGFP-low vs EGFP+ sorted cells (limma voom), compound-induced degradation; higher = more compound-induced degradation of the degron-EGFP fusion; degrons are variants of IKZF1/3 zinc finger 2; compound dose not given here. The settings on record: Jurkat, 18 h. As to the method:
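Pooled library of 8380 IKZF3 ZF2 degron mutants (positions 146-167 varied within the IKZF3 130-189 degron; only the varied core is printed, flanks not printed) fused to EGFP with IRES-mCherry, lentivirally expressed in Jurkat cells. mCherry+ cells were treated with one IMiD compound for 18 h (dose not stated) and FACS-sorted into EGFP-low and EGFP+ populations. Degron sequences were counted by NGS, and log2FC (EGFP-low vs EGFP+) was estimated by limma voom over 3 biological replicates.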

Where [1] appears, read: compound: compound 19 (5-tert-butyl-thalidomide).
The mark [2] stands for this setting: compound: compound 22 (5-morpholino-thalidomide).
Where [3] appears, read: compound: compound 33 (diphenyl IMiD analogue).
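Further: pooled lentiviral library of zinc finger degron-EGFP fusions in mCherry-positive Jurkat cells, FACS-sorted after compound exposure, with degron abundance counted by next-generation sequencing.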

For FWCEQCGAQFTQKGNLLRHIKL [46F_47W_49E_50Q_52G_53A_54Q_55F_67L_, Q9UKT9], the “log2 fold change of degron read counts” value is 0.92 under setting [1], 2.94 under setting [2], 0.838 under setting [3] and -0.633 (compound: thalidomide).

For FFCPICGACFTQKGNLLRHIKL [46F_47F_49P_50I_52G_53A_54C_55F_67L_, Q9UKT9], the “log2 fold change of degron read counts” value by setting is: under setting [1], 3.22; under setting [2], 3.44; under setting [3], 2.28; (compound: thalidomide) 1.16.

FKCPICGACFTQKGNLLRHIKL [46F_47K_49P_50I_52G_53A_54C_55F_67L_, Q9UKT9]: the “log2 fold change of degron read counts” value is, setting by setting: under setting [1], -0.511; under setting [2], -2.33; under setting [3], -2.58; (compound: thalidomide) -0.71.

For FECPICGACFTQKGNLLRHIKL [46F_47E_49P_50I_52G_53A_54C_55F_67L_, Q9UKT9], the “log2 fold change of degron read counts” value under setting [1] was 0.233, the “log2 fold change of degron read counts” value under setting [2] was -0.321, the “log2 fold change of degron read counts” value under setting [3] was determined as 2.66 and the “log2 fold change of degron read counts” value (compound: thalidomide) amounted to 2.94.

Consider FHCPICGACFTQKGNLLRHIKL [46F_47H_49P_50I_52G_53A_54C_55F_67L_, Q9UKT9], for which the “log2 fold change of degron read counts” value under setting [1] turned out to be 2.71, the “log2 fold change of degron read counts” value under setting [2] was 2.64, the “log2 fold change of degron read counts” value under setting [3] is 2.08 and the “log2 fold change of degron read counts” value (compound: thalidomide) worked out at 0.899.

Take FRCPICGACFTQKGNLLRHIKL [46F_47R_49P_50I_52G_53A_54C_55F_67L_, Q9UKT9]: the “log2 fold change of degron read counts” value by setting is: under setting [1], -0.121; under setting [2], 0.343; under setting [3], 1.61; (compound: thalidomide) 1.35.

For FGCPICGACFTQKGNLLRHIKL [46F_47G_49P_50I_52G_53A_54C_55F_67L_, Q9UKT9], the “log2 fold change of degron read counts” value was determined as 3.9 under setting [1], 2.82 under setting [2], 2.74 under setting [3] and 1.24 (compound: thalidomide).

For the sequence LQCEICGFFCTQKGNLLRHIKL [46L_47Q_49E_50I_52G_53F_54F_55C_67L_, Q9UKT9], the “log2 fold change of degron read counts” value under setting [1] was -0.636, the “log2 fold change of degron read counts” value under setting [2] was -0.227, the “log2 fold change of degron read counts” value under setting [3] amounted to 0.554 and the “log2 fold change of degron read counts” value (compound: thalidomide) turned out to be 1.77.

Regarding FVCEICGRLFTQKGNLLRHIKL [46F_47V_49E_50I_52G_53R_54L_55F_67L_, Q9UKT9], the “log2 fold change of degron read counts” value by setting is: under setting [1], -1.71; under setting [2], -1.28; under setting [3], -0.137; (compound: thalidomide) 0.207.

As for FQCNICGASFTQKGNLLRHIKL [46F_47Q_49N_50I_52G_53A_54S_55F_67L_, Q9UKT9], the “log2 fold change of degron read counts” value was 0.609 under setting [1], 1.43 under setting [2], 1.22 under setting [3] and 3.34 (compound: thalidomide).

In the case of FACNICGASFTQKGNLLRHIKL [46F_47A_49N_50I_52G_53A_54S_55F_67L_, Q9UKT9], the “log2 fold change of degron read counts” value stood at 2.29 under setting [1], 2.03 under setting [2], 0.254 under setting [3] and 0.112 (compound: thalidomide).

Take FMCNICGASFTQKGNLLRHIKL [46F_47M_49N_50I_52G_53A_54S_55F_67L_, Q9UKT9]: the “log2 fold change of degron read counts” value runs as follows: under setting [1], -0.622; under setting [2], 0.367; under setting [3], 2.22; (compound: thalidomide) 0.902.

Take FNCNICGASFTQKGNLLRHIKL [46F_47N_49N_50I_52G_53A_54S_55F_67L_, Q9UKT9]: the “log2 fold change of degron read counts” value by setting is: under setting [1], 1.49; under setting [2], 0.652; under setting [3], 0.369; (compound: thalidomide) -0.42.

As to FYCNICGASFTQKGNLLRHIKL [46F_47Y_49N_50I_52G_53A_54S_55F_67L_, Q9UKT9], the “log2 fold change of degron read counts” value under setting [1] was found to be 2.45, the “log2 fold change of degron read counts” value under setting [2] was determined as 2.95, the “log2 fold change of degron read counts” value under setting [3] is 1.49 and the “log2 fold change of degron read counts” value (compound: thalidomide) was -0.148.

Turning to FWCNICGASFTQKGNLLRHIKL [46F_47W_49N_50I_52G_53A_54S_55F_67L_, Q9UKT9], the “log2 fold change of degron read counts” value is, setting by setting: under setting [1], 2.6; under setting [2], 3.54; under setting [3], 1.69; (compound: thalidomide) 0.481.

For the sequence FHCDVCGAFFTQKGNLLRHIKL [46F_47H_49D_50V_52G_53A_54F_55F_67L_, Q9UKT9], the “log2 fold change of degron read counts” value under setting [1] was -1.48, the “log2 fold change of degron read counts” value under setting [2] was -1.49, the “log2 fold change of degron read counts” value under setting [3] was -1.88 and the “log2 fold change of degron read counts” value (compound: thalidomide) was -2.83.

Turning to FKCNICGAKFTQKGNLLRHIKL [46F_47K_49N_50I_52G_53A_54K_55F_67L_, Q9UKT9], the “log2 fold change of degron read counts” value is, setting by setting: under setting [1], -2.4; under setting [2], -3.54; under setting [3], -2.58; (compound: thalidomide) -2.17.

For FRCSVCGHFFTQKGNLLRHIKL [46F_47R_49S_50V_52G_53H_54F_55F_67L_, Q9UKT9], the “log2 fold change of degron read counts” value runs as follows: under setting [1], -2.15; under setting [2], -2.33; under setting [3], -2.44; (compound: thalidomide) -1.78.

Consider FVCEICGHLFTQKGNLLRHIKL [46F_47V_49E_50I_52G_53H_54L_55F_67L_, Q9UKT9], for which the “log2 fold change of degron read counts” value was -3.22 under setting [1], -3.09 under setting [2], -2.38 under setting [3] and -2.39 (compound: thalidomide).

On to FECNICGALFTQKGNLLRHIKL [46F_47E_49N_50I_52G_53A_54L_55F_67L_, Q9UKT9], for which the “log2 fold change of degron read counts” value under setting [1] is -3.14, the “log2 fold change of degron read counts” value under setting [2] is -2.25, the “log2 fold change of degron read counts” value under setting [3] was -0.0305 and the “log2 fold change of degron read counts” value (compound: thalidomide) came out at 0.62.

Turning to FQCDVCGAFFTQKGNLLRHIKL [46F_47Q_49D_50V_52G_53A_54F_55F_67L_, Q9UKT9], the “log2 fold change of degron read counts” value is, setting by setting: under setting [1], -2.75; under setting [2], -1.91; under setting [3], -0.307; (compound: thalidomide) 0.0287.

FYCDQCGAQFTQKGNLLRHIKL [46F_47Y_49D_50Q_52G_53A_54Q_55F_67L_, Q9UKT9]: the “log2 fold change of degron read counts” value by setting is: under setting [1], 0.267; under setting [2], 1.09; under setting [3], -0.551; (compound: thalidomide) -2.11.

Regarding LFCPICGFYCTQKGNLLRHIKL [46L_47F_49P_50I_52G_53F_54Y_55C_67L_, Q9UKT9], the “log2 fold change of degron read counts” value by setting is: under setting [1], 2.88; under setting [2], 2.73; under setting [3], 2.34; (compound: thalidomide) 1.76.

Consider LCCPICGFYCTQKGNLLRHIKL [46L_47C_49P_50I_52G_53F_54Y_55C_67L_, Q9UKT9], for which the “log2 fold change of degron read counts” value turned out to be 1.68 under setting [1], 2.29 under setting [2], 3.16 under setting [3] and 3.24 (compound: thalidomide).

As to LWCPICGFYCTQKGNLLRHIKL [46L_47W_49P_50I_52G_53F_54Y_55C_67L_, Q9UKT9], the “log2 fold change of degron read counts” value under setting [1] is 2.78, the “log2 fold change of degron read counts” value under setting [2] was 3.23, the “log2 fold change of degron read counts” value under setting [3] was determined as 2.86 and the “log2 fold change of degron read counts” value (compound: thalidomide) was determined as 2.

For the sequence LVCPICGFYCTQKGNLLRHIKL [46L_47V_49P_50I_52G_53F_54Y_55C_67L_, Q9UKT9], the “log2 fold change of degron read counts” value was found to be 1.01 under setting [1], 2.39 under setting [2], 2.2 under setting [3] and 2.84 (compound: thalidomide).

Turning to LGCPICGFYCTQKGNLLRHIKL [46L_47G_49P_50I_52G_53F_54Y_55C_67L_, Q9UKT9], the “log2 fold change of degron read counts” value came out at 3.53 under setting [1], 2.7 under setting [2], 2.46 under setting [3] and 2.1 (compound: thalidomide).

As for LQCPICGFYCTQKGNLLRHIKL [46L_47Q_49P_50I_52G_53F_54Y_55C_67L_, Q9UKT9], the “log2 fold change of degron read counts” value reads like this: under setting [1], 1; under setting [2], 1.74; under setting [3], 2.07; (compound: thalidomide) 3.47.

In the case of LICPICGFYCTQKGNLLRHIKL [46L_47I_49P_50I_52G_53F_54Y_55C_67L_, Q9UKT9], the “log2 fold change of degron read counts” value reads like this: under setting [1], 0.5; under setting [2], 1.72; under setting [3], 1.99; (compound: thalidomide) 2.39.

Turning to LMCPICGFYCTQKGNLLRHIKL [46L_47M_49P_50I_52G_53F_54Y_55C_67L_, Q9UKT9], the “log2 fold change of degron read counts” value is, setting by setting: under setting [1], 0.482; under setting [2], 1.27; under setting [3], 2.88; (compound: thalidomide) 2.19.

Consider LDCPICGFYCTQKGNLLRHIKL [46L_47D_49P_50I_52G_53F_54Y_55C_67L_, Q9UKT9], for which the “log2 fold change of degron read counts” value under setting [1] was -0.0305, the “log2 fold change of degron read counts” value under setting [2] is -0.355, the “log2 fold change of degron read counts” value under setting [3] amounted to 1.46 and the “log2 fold change of degron read counts” value (compound: thalidomide) was 2.28.

On to LACPICGFYCTQKGNLLRHIKL [46L_47A_49P_50I_52G_53F_54Y_55C_67L_, Q9UKT9], for which the “log2 fold change of degron read counts” value by setting is: under setting [1], 3.56; under setting [2], 2.79; under setting [3], 2.52; (compound: thalidomide) 2.89.

For LHCPICGFYCTQKGNLLRHIKL [46L_47H_49P_50I_52G_53F_54Y_55C_67L_, Q9UKT9], the “log2 fold change of degron read counts” value is 2.56 under setting [1], 2.82 under setting [2], 2.85 under setting [3] and 2.7 (compound: thalidomide).

As to LSCPICGFYCTQKGNLLRHIKL [46L_47S_49P_50I_52G_53F_54Y_55C_67L_, Q9UKT9], the “log2 fold change of degron read counts” value was determined as 2.68 under setting [1], 2.68 under setting [2], 2.92 under setting [3] and 2.93 (compound: thalidomide).
